# Bioassay records as filed in PubChem.
# DT40 TDP1 no CPT = qHTS for Inhibitors of human tyrosyl-DNA phosphodiesterase 1 (TDP1): qHTS in cells in absence of CPT; AID 686978, 2013; 420,000 tested, 15% active; Potency, µM (titrated, usually from 46.2 µM), inactives show top-dose activity change, negative = growth inhibition, actives largely listed as inhibitors; DT40 Tdp1-/- hTDP1 cells, no CPT, ATP luminescence, 48 h; note: potency is the fitted concentration of half-maximal effect; nearly all actives have a fitted effect of over 55% in size
#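 Stably hTDP1-transfected Tdp1-null chicken DT40 cells were treated with library compounds minus camptothecin and grown for at least 48 hr at 37 °C, after which cellular ATP was quantified by luminescence.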
# DT40 TDP1 CPT = growth inhibition of DT40 Tdp1-/-;hTDP1 cells with camptothecin (screen for TDP1 inhibitors). chicken DT40 Tdp1-/-;hTDP1 cells + 20 nM CPT, ATP luminescence, 48 h. Potency, µM (titrated, usually from 46.2 µM), without a hit: at the top dose activity change, negative = growth inhibition, most hits filed as inhibitors. 420,000 tested, 12% active. AID 686979; note: potency is the fitted concentration of half-maximal effect; nearly all actives have a fitted effect of over 55% in size
#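 Cell growth measured by CellTiter-Glo luminescence after a minimum 48 h, 37 C compound exposure with 20 nM CPT in Tdp1-knockout DT40 cells stably expressing hTDP1, seeded 400/well; qHTS titration format.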
# HT1080NT lethal = kills 2HG-producing HT-1080-NT fibrosarcoma cells. Potency, µM (highest dose often 46.1 µM), without a hit: at the top dose activity, negative = less viability, most hits filed as cytotoxic. HT-1080-NT fibrosarcoma viability, CellTiter-Glo ATP luminescence, 48 h. 360,000 tested, 1.6% active;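 note: NT is the 2HG producing partner of a matched IDH1 knockdown line; potency is the fitted concentration of half-maximal effect; 0% = DMSO-treated cells and -100% = media-only wells without cells; nearly all actives have a fitted effect of over 55% in size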
#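 HT-1080-NT; 750 cells/well; 5% FBS RPMI; 48 h compound, 37 degrees C; CellTiter-Glo luminescence; curve fitting and curve-class assignment.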
# HT1080 IDH1KD tx = HT-1080 IDH1 knockdown cell toxicity (counter line); HT-1080 IDH1 knockdown viability, ATP luminescence, 48 h; 360,000 tested, 2% active; AID 686971; Potency, µM (highest dose often 46.1 µM), for the others: at the top dose activity, negative = toxicity, hits mostly cytotoxic;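 note: potency is the fitted concentration of half-maximal effect; 0% = DMSO wells and -100% = cell-free medium wells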
#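 % activity derives from luminescence (CellTiter-Glo), normalised to DMSO and no-cell wells. HT-1080-IDH1KD cells, 750/well, had 48 h compound exposure at 37 °C.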
# IL-1B inflam inh = inflammasome signaling inhibition, IL-1 beta readout | THP-1 LPS/ATP IL-1B secretion, AlphaLISA, 16 h; stronger effect = lower value | activity change, % at 57.5 µM | 360,000 tested, 4.7% active | AID 743279; in the data active = activity change below about -50%; inconclusive = mostly about -30% to -49%
#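 THP-1 cells pretreated 1 hr with compounds (up to 57.5 uM final), then stimulated with LPS (250 ng/mL final) plus ATP (1.25 mM final); secreted IL-1B measured by AlphaLISA after 16 hr, decreased signal indicating inhibition.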
# Starred values were filed as active, the others as inactive; i = inactive; ? = inconclusive; nt = no result shown; [ ] = remark or other dose. Shown are actives, neighbours in structure and some others; about 19% of the full set was active somewhere. Unless noted, calls come from the whole dose curve; as a rule, active = well fitted curve in the direction sought with a large enough effect; inconclusive = small, poorly fitted or top-dose-only effect, or another doubt; inactive = no such curve, though single readings can be large; an effect the other way counts as inactive or inconclusive. Unless noted, % is set by controls: 0 for no effect and ±100 for the full control effect.
SMILES,DT40 TDP1 no CPT,DT40 TDP1 CPT,HT1080NT lethal,HT1080 IDH1KD tx,IL-1B inflam inh
COCCN(C(=O)c1ccc(OCC(C)C)cc1)c1c(N)n(Cc2ccccc2)c(=O)[nH]c1=O,-18%,8%,1%,9%,-3
Cc1noc(/C=C/c2ccco2)c1S(=O)(=O)N1CCC(C(=O)NC(C)c2ccccc2)CC1 (stereo unspecified),?,-27%,-1%,-3%,-14
CCc1ccccc1NC(=O)Cn1nnc(C(=O)Nc2ccc(OC)c(OC)c2)c1N,-8%,-3%,nt,nt,nt
O=Cc1cc(N=Nc2ccccc2Cl)ccc1O,4.1µM*,21µM*,?,?,143
COc1ccc(NC(=O)[C@@H](NS(=O)(=O)c2cccc(Cl)c2)C(C)C)cc1S(=O)(=O)N1CCOCC1,-17%,-1%,8%,2%,-10
CC1CC/C(=N/Nc2ccccc2)C(=O)N1 (stereo unspecified),-9%,-3%,1%,9%,0
C=CCN1C(=O)N/C(=C/c2ccc(C)o2)C1=O,-77%,?,8%,8%,-5
CC1(C(=O)NS(=O)(=O)C2CC2)CCN(C(=O)c2ccccc2C(F)(F)F)C1 (stereo unspecified),-1%,-20%,20%,16%,11
COc1cc(C2c3c([nH]c(=O)[nH]c3=O)Nc3ccc4ccccc4c32)ccc1O (stereo unspecified),-15%,-13%,-25%,?,-97*
Cc1nc(N[C@@H](Cc2c[nH]c3ccccc23)C(=O)O)c2oc3ccccc3c2n1,-12%,-14%,-5%,-9%,33
Clc1cccc(Cc2c(-c3ccccc3)nc3ccc(Br)cn23)c1,?,?,-27%,-27%,0
CCCc1cc2c(cc1N(C)S(=O)(=O)c1ccccc1)OCO2,3.7µM*,3.7µM*,1%,-10%,-18
Cc1ccc(OCCSc2nc3ccccc3n2CC(=O)O)cc1,2%,3%,-5%,3%,6
CC(C)(C)C(=O)Nc1ccc(C(=O)CN2C(=O)NC3(CCOc4ccccc43)C2=O)cc1 (stereo unspecified),?,?,1%,-3%,0
COc1cc(/C=C/c2nc(C#N)c(N3CCCCC3)o2)cc(OC)c1OC,7.3µM*,8.2µM*,nt,nt,nt
Cc1ccccc1NC(=O)CNC(=O)c1ccc(C(F)(F)F)cc1,-3%,0%,1%,11%,23
Cc1cc(N(CCO)CCO)ccc1N=Nc1cc(F)ccc1F,?,?,?,?,-75*
COC(=O)c1sc(N)c(C(=O)OC)c1Cn1ncc(Cl)c(Cl)c1=O,15µM*,23µM*,-17%,?,-89*
COc1ccc(C(=O)Cn2nnc(-c3ccccc3NC(=O)c3ccco3)n2)cc1,8.2µM*,?,8%,1%,-11
CCCCC1Cc2[nH]c(=S)[nH]c(=O)c2C(c2cccc3ccccc23)O1 (stereo unspecified),?,-15%,-24%,?,26
O=S(=O)(c1ccccc1)n1nc(-c2ccc(Cl)cc2)nc1NCc1ccccc1,16µM*,?,nt,nt,nt
CCc1ccc(-c2cc(C)no2)cc1S(=O)(=O)N1CCN(C(=O)c2ccco2)CC1,21µM*,0%,-27%,-10%,-19
COc1ccc([C@H]2C[C@@H](n3cc(C4CC4)nn3)[C@H](O)CN2CC2CCCCC2)cc1,21µM*,?,?,?,-55*
CC1CN(c2nc3ccccn3c(=O)c2C=O)CC(C)O1 (stereo unspecified),18%,-17%,6%,0%,-15
Cc1c(N=Nc2c(-c3ccc([N+](=O)[O-])cc3)[nH]n(C(N)=S)c2=O)cccc1[N+](=O)[O-],2.9µM*,2.9µM*,?,?,?
SMILES,DT40 TDP1 no CPT,DT40 TDP1 CPT,HT1080NT lethal,HT1080 IDH1KD tx,IL-1B inflam inh
CC(C)c1ccccc1NC(=S)NN(Cc1ccccc1)c1ccccc1,?,?,-29%,-15%,?
O=C(CCCc1ccccn1)c1cccc2ccccc12,-30%,-20%,-1%,-4%,-4
COc1ccc(C)cc1NC(=O)NCc1cccn1Cc1ccccc1,?,-19%,nt,nt,nt
CCOC(=O)C1=NN(c2ccc(Cl)cc2)C(=O)C1,?,?,-6%,-1%,-8
COc1ccc(/C=C/C(=O)c2cc(C(=O)/C=C/c3ccc(OC)cc3)c(O)cc2O)cc1,11µM*,?,16%,4%,nt
COc1ccc(N2CCN(CC(O)COc3ccccc3[N+](=O)[O-])CC2)cc1 (stereo unspecified),-10%,7%,1%,0%,5
O=S(=O)(c1ccccc1)c1nc(-c2cccs2)oc1SCc1ccccc1F,-27%,?,nt,nt,nt
O=C(c1ccccc1F)N1CCN(Cc2ccc3c(c2)OCO3)CC1,-25%,11%,1%,-17%,-67*
COc1cc(-c2cnc3c(NC=O)cc(-c4ccccc4)cn23)cc(OC)c1OC,0.046µM*,0.0092µM*,?,?,139
COc1cc2c(cc1OC)C(C(=O)Nc1ccc3c(c1)OCCO3)C1c3ccccc3CCN1C2=O (stereo unspecified),23µM*,?,-16%,-18%,-14
O=C(c1cccc(F)c1)N1CCC2(CCCN(Cc3cc(C(F)(F)F)cc(C(F)(F)F)c3)C2)CC1,?,-11%,nt,nt,nt
NC(=O)c1cccc(-c2ccnc3c2CC(C(=O)Nc2cccc(Oc4ccccc4)c2)O3)c1 (stereo unspecified),?,?,?,23µM*,-11
CCCS(=O)(=O)NC(=O)C1(C)CCN(C(=O)Cc2ccc(F)cc2)C1 (stereo unspecified),7%,3%,11%,4%,8
COc1cccc(-c2noc(C3CCCN(C(=O)Cc4ccccc4)C3)n2)c1 (stereo unspecified),18µM*,18µM*,1%,0%,-6
COc1ccc(OC)c(NC(=O)CSc2ccc(-c3sc(C)nc3C)nn2)c1,13µM*,15µM*,nt,nt,nt
COC(=O)c1ccc(C(NC(=O)OCc2ccccc2)/C(F)=C/[C@@H](C)C(=O)NCc2ccc(OC)c(OC)c2)cc1 (stereo partly specified),?,23µM*,?,?,-9
COc1ccc(OCc2cc(C(=O)N3CCC(c4ccccc4)CC3)no2)c(Cl)c1,?,-27%,-5%,-4%,i
Cc1ccc(-c2nnc(Nc3cccc(Cl)c3)c3ccccc23)cc1S(=O)(=O)N1CCOCC1,4.1µM*,16µM*,nt,nt,nt
C/C(=N\NC(=O)c1c(Cl)c(C)nn1C)c1ccc(NC(=O)C2CCC2)cc1,0.37µM*,0.65µM*,1.6µM*,0.82µM*,101
CCOC(=O)N1CCC(NC(=O)c2ccc3c(c2)N=C(CC)c2ccccc2S3)CC1,?,?,?,?,-22
NC(=O)CSc1nc2ccccc2n1Cc1ccccc1F,?,-25%,-7%,-15%,-5
